Composite z-score data for 11 compounds are collected here from PubChem BioAssay.

Sequence of Focal adhesion kinase 1 (Homo sapiens) (Q05397 whole entry, looked up): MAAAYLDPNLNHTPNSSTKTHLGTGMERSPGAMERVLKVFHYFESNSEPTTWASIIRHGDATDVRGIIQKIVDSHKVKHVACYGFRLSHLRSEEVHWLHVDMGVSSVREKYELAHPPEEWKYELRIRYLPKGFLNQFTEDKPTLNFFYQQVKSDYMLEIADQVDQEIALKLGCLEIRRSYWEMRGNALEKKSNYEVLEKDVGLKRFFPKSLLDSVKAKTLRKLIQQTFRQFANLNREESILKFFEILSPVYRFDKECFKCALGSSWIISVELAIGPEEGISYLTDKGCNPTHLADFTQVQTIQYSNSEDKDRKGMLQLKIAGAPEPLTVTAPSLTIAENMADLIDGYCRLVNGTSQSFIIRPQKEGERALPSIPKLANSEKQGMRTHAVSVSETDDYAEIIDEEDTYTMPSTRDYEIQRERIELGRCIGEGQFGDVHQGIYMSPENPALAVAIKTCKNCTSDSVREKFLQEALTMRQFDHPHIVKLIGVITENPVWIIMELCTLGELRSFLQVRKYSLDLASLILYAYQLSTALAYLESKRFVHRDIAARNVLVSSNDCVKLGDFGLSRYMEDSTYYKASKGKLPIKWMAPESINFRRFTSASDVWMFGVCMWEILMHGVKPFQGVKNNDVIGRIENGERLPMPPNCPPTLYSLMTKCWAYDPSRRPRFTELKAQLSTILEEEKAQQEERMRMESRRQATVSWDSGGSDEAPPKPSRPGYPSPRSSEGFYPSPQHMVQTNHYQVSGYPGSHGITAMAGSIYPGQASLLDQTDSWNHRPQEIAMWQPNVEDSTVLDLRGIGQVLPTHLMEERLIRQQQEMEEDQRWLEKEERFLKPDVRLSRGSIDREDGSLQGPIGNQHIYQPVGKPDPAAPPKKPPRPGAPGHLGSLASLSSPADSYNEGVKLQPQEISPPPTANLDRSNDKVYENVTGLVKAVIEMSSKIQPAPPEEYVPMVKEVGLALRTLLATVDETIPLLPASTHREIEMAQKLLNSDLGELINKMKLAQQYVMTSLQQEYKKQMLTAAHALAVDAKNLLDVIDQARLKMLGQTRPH

The assay has as its target Focal adhesion kinase 1 (Homo sapiens) (UniProt Q05397). As to the kind of experiment: PTK2 protein binding on printed compound slides – biochemical, small-molecule microarray, 635/667 nm fluorescence, BSA, DTT, primary screen (AID 1130).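 Note: composite of spot emission at 667 nm and signal to noise over triplicate slides.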 The note with it: 635 nm fluorescence, higher = more signal.
For the compound `COc1ccc(C#Cc2ccc3c(c2)[C@]2(C(=O)N3)[C@H](C(=O)N3CCCCCCC3)[C@H]3C(=O)O[C@H](c4ccccc4)[C@H](c4ccccc4)N3[C@@H]2c2ccc(O)cc2)cc1`, the composite z-score was 0.127.
In the case of `C=C(/C(=C/C[C@H](OC(=O)c1ccncc1)c1cccc(OCCO)c1)c1cnc2ccccc2c1)C(C)C`, the composite z-score was determined as 0.807.
Then `CCCCCCCCCCC(O)C1C=CC2C(=O)N(C)C(=O)C2N1Nc1cc(OC)c(OC)c(OC)c1` (stereo unspecified), with 0.55; and `Nc1cc(Br)ccc1C(=O)O`, with 0.5.
`CN(C)C(=O)[C@]1(CCS(=O)(=O)c2ccccc2)N=C(c2ccc(OCCCO)cc2)O[C@@H]1c1ccccc1` yielded a composite z-score of 1.23.
Regarding `O=C1N(CCS(=O)(=O)c2ccccc2)Cc2ccccc2[C@@H]2OC(c3ccc(OCCCO)cc3)=N[C@]12CCS(=O)(=O)c1ccccc1`, the composite z-score amounted to 1.2.
On to `COc1ccc([Si](C)(C)[C@H]2[C@H](CC(=O)N3Cc4ccccc4C[C@H]3CO)O[C@@]3(C(=O)N(Cc4ccc(N5C(=O)c6cccc7cccc5c67)cc4)c4ccccc43)[C@@H]2C)cc1`, for which the composite z-score came to 1.28.
Then `COCC1=C2[C@@H](CCc3ccccc3)OB(O)C[C@@H]2[C@@H]2C(=O)N(C)C(=O)[C@@H]2C1`, with 0.164; and `CC(C)OC(=O)CC(=O)CC(O)c1ccc([N+](=O)[O-])cc1` (stereo unspecified), with -0.0134; and `CC(C)C(=C=CC[C@@H](O)c1cccc(OCCO)c1)C[C@@H](O)c1ccccn1`, with 0.0046.
Under `C=CCC(OC(C)=O)[C@@H]1[C@@H](N(Cc2cccc3ccccc23)C(=O)c2cccc3ccccc23)c2cc(OCCCO)ccc2N1C(=O)c1ccc2ccccc2c1` (stereo partly specified) stands -0.0836.
